Hit rate of the full screen: of about 5,500 compounds, about 2,000 (36%) were called active. Inconclusive results (about 18%) are left out. No stated cut-off is given here; in the data, active means normalized growth mostly below about 0.91 (no sharp cut-off); inconclusive means no clear call, values can overlap the other calls; inactive means mostly above about 0.92. The list shows a part of the results.
Test: chemical genetic growth profiling, strain panel (AID 1159580);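 further: tested at 20 µM; growth read once vehicle control cultures reached saturation at 30 °C; 1 = growth at the plate median or of vehicle wells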
Conditions: growth OD

Measured: normalized growth

CCCc1nn(C)c2c(=O)[nH]c(-c3cc(S(=O)(=O)N4CCN(C)CC4)ccc3OCC)nc12
inactive: S. cerevisiae deletion strains, locus YJR075W, strain HOC1, stronger effect = lower value 1.02 | S. cerevisiae deletion strains, locus YKL009W, strain mrt4, stronger effect = lower value 1.01 | S. cerevisiae deletion strains, locus YKL068W, stronger effect = lower value 0.995 | S. cerevisiae deletion strains, locus YKL085W, strain MDH1 (second series), stronger effect = lower value 0.996 | S. cerevisiae deletion strains, locus YKL085W, strain MDH1, stronger effect = lower value 0.996 | S. cerevisiae deletion strains, locus YKL160W, strain elf1, stronger effect = lower value 0.999 | S. cerevisiae deletion strains, locus YKL190W, strain CNB1, stronger effect = lower value 1.02 | S. cerevisiae deletion strains, locus YKR026C, strain gcn3, stronger effect = lower value 1 | S. cerevisiae deletion strains, locus YKR091W, strain srl3, stronger effect = lower value 0.987 | S. cerevisiae deletion strains, locus YLL001W, strain dnm1, stronger effect = lower value 0.992 | S. cerevisiae deletion strains, locus YLL026W, stronger effect = lower value 0.985 | S. cerevisiae deletion strains, locus YLL041C, strain sdh2, stronger effect = lower value 0.992 | S. cerevisiae deletion strains, locus YLR027C, strain aat2, stronger effect = lower value 0.992 | S. cerevisiae deletion strains, locus YLR039C, strain RIC1, stronger effect = lower value 1.02 | S. cerevisiae deletion strains, locus YLR058C, strain SHM2, stronger effect = lower value 1.02 | S. cerevisiae deletion strains, locus YLR102C, strain apc9, stronger effect = lower value 0.988 | S. cerevisiae deletion strains, locus YLR113W, strain HOG1, stronger effect = lower value 1.03 | S. cerevisiae deletion strains, locus YLR221C, strain rsa3, stronger effect = lower value 0.988 | S. cerevisiae deletion strains, locus YLR258W, strain gsy2, stronger effect = lower value 0.984 | S. cerevisiae deletion strains, locus YLR262C, strain YPT6 (second series), stronger effect = lower value 0.986 | S. cerevisiae deletion strains, locus YLR262C, strain YPT6, stronger effect = lower value 1.05 | S. cerevisiae deletion strains, locus YLR268W, strain sec22, stronger effect = lower value 0.993 | S. cerevisiae deletion strains, locus YLR320W, strain mms22, stronger effect = lower value 0.986 | S. cerevisiae deletion strains, locus YLR330W, strain CHS5, stronger effect = lower value 1.02 | S. cerevisiae deletion strains, locus YLR342W, strain FKS1 (second series), stronger effect = lower value 1.03 | S. cerevisiae deletion strains, locus YLR342W, strain FKS1, stronger effect = lower value 0.99 | S. cerevisiae deletion strains, locus YLR357W, strain rsc2, stronger effect = lower value 0.983 | S. cerevisiae deletion strains, locus YLR370C, strain arc18, stronger effect = lower value 0.988 | S. cerevisiae deletion strains, locus YLR371W, strain rom2, stronger effect = lower value 0.978 | S. cerevisiae deletion strains, locus YLR384C, strain iki3, stronger effect = lower value 0.981 | S. cerevisiae deletion strains, locus YLR418C, strain cdc73, stronger effect = lower value 0.987 | S. cerevisiae deletion strains, locus YML016C, strain PPZ1, stronger effect = lower value 1.02 | S. cerevisiae deletion strains, locus YML032C, strain rad52, stronger effect = lower value 1 | S. cerevisiae deletion strains, locus YML120C, strain ndi1, stronger effect = lower value 0.995 | S. cerevisiae deletion strains, locus YML124C, strain tub3, stronger effect = lower value 0.99 | S. cerevisiae deletion strains, locus YMR058W, strain fet3, stronger effect = lower value 0.999 | S. cerevisiae deletion strains, locus YMR078C, strain ctf18, stronger effect = lower value 1.01 | S. cerevisiae deletion strains, locus YMR125W, strain sto1, stronger effect = lower value 0.981 | S. cerevisiae deletion strains, locus YMR129W, stronger effect = lower value 0.974 | S. cerevisiae deletion strains, locus YMR205C, strain PFK2, stronger effect = lower value 0.981 | S. cerevisiae deletion strains, locus YMR223W, strain ubp8, stronger effect = lower value 1 | S. cerevisiae deletion strains, locus YMR231W, strain pep5, stronger effect = lower value 0.988 | S. cerevisiae deletion strains, locus YMR263W, strain SAP30, stronger effect = lower value 1.03 | S. cerevisiae deletion strains, locus YMR307W, strain GAS1, stronger effect = lower value 1.1 | S. cerevisiae deletion strains, locus YNL067W, strain RPL9B, stronger effect = lower value 1.03 | S. cerevisiae deletion strains, locus YNL071W, strain lat1, stronger effect = lower value 0.991 | S. cerevisiae deletion strains, locus YNL128W, strain TEP1, stronger effect = lower value 1.02 | S. cerevisiae deletion strains, locus YNL153C, strain GIM3, stronger effect = lower value 1.02 | S. cerevisiae deletion strains, locus YNL183C, strain NPR1, stronger effect = lower value 0.978 | S. cerevisiae deletion strains, locus YNL209W, strain ssb2, stronger effect = lower value 0.99 | S. cerevisiae deletion strains, locus YNL233W, strain BNI4, stronger effect = lower value 1.02 | S. cerevisiae deletion strains, locus YNL248C, strain rpa49, stronger effect = lower value 0.981 | S. cerevisiae deletion strains, locus YNL250W, strain rad50, stronger effect = lower value 0.995 | S. cerevisiae deletion strains, locus YNL271C, strain bni1, stronger effect = lower value 0.99 | S. cerevisiae deletion strains, locus YNL298W, strain CLA4, stronger effect = lower value 0.984 | S. cerevisiae deletion strains, locus YNL307C, strain MCK1, stronger effect = lower value 0.995 | S. cerevisiae deletion strains, locus YNL322C, strain KRE1 (second series), stronger effect = lower value 0.982 | S. cerevisiae deletion strains, locus YNL322C, strain KRE1, stronger effect = lower value 1.01 | S. cerevisiae deletion strains, locus YNR049C, strain mso1, stronger effect = lower value 0.992 | S. cerevisiae deletion strains, locus YNR052C, strain pop2, stronger effect = lower value 1 | S. cerevisiae deletion strains, locus YOL006C, strain TOP1, stronger effect = lower value 1.1 | S. cerevisiae deletion strains, locus YOL012C, strain htz1 0.868 | S. cerevisiae deletion strains, locus YOL147C, strain pex11, stronger effect = lower value 0.985 | S. cerevisiae deletion strains, locus YOR001W, strain rrp6, stronger effect = lower value 0.999 | S. cerevisiae deletion strains, locus YOR061W, strain CKA2, stronger effect = lower value 1.02 | S. cerevisiae deletion strains, locus YOR069W, strain VPS5, stronger effect = lower value 1.02 | S. cerevisiae deletion strains, locus YOR070C, strain gyp1, stronger effect = lower value 0.984 | S. cerevisiae deletion strains, locus YOR080W, strain dia2, stronger effect = lower value 0.996 | S. cerevisiae deletion strains, locus YOR083W, strain WHI5, stronger effect = lower value 0.987 | S. cerevisiae deletion strains, locus YOR106W, strain vam3, stronger effect = lower value 0.987 | S. cerevisiae deletion strains, locus YOR136W, strain idh2, stronger effect = lower value 0.991 | S. cerevisiae deletion strains, locus YOR144C, strain elg1, stronger effect = lower value 0.986 | S. cerevisiae deletion strains, locus YOR184W, strain ser1, stronger effect = lower value 0.988 | S. cerevisiae deletion strains, locus YOR231W, strain MKK1, stronger effect = lower value 1.03 | S. cerevisiae deletion strains, locus YOR265W, strain rbl2, stronger effect = lower value 1 | S. cerevisiae deletion strains, locus YOR270C, strain vph1, stronger effect = lower value 0.983 | S. cerevisiae deletion strains, locus YOR290C, strain snf2, stronger effect = lower value 1 | S. cerevisiae deletion strains, locus YOR316C, strain cot1, stronger effect = lower value 0.991 | S. cerevisiae deletion strains, locus YPL051W, strain arl3, stronger effect = lower value 0.993 | S. cerevisiae deletion strains, locus YPL055C, strain LGE1, stronger effect = lower value 1.05 | S. cerevisiae deletion strains, locus YPL078C, strain atp4, stronger effect = lower value 0.994 | S. cerevisiae deletion strains, locus YPL106C, strain sse1, stronger effect = lower value 0.977 | S. cerevisiae deletion strains, locus YPL240C, strain hsp82, stronger effect = lower value 0.997 | S. cerevisiae deletion strains, locus YPL241C, strain CIN2, stronger effect = lower value 1.02 | S. cerevisiae deletion strains, locus YPL256C, strain CLN2, stronger effect = lower value 1.05 | S. cerevisiae deletion strains, locus YPR119W, strain clb2, stronger effect = lower value 0.986 | S. cerevisiae deletion strains, locus YPR141C, strain kar3, stronger effect = lower value 0.993 | S. cerevisiae deletion strains, locus YPR163C, strain tif3, stronger effect = lower value 0.982 | S. cerevisiae deletion strains, locus YPR167C, strain met16, stronger effect = lower value 0.988 | S. cerevisiae deletion strains, strain wtn01, stronger effect = lower value 0.998 | S. cerevisiae strains, strain wild type, stronger effect = lower value 1.01
active: S. cerevisiae deletion strains, locus YKR001C, strain vps1, stronger effect = lower value 0.64

Source: PubChem BioAssay AID1159580 (chemical genetic matrix, 2015)
